Growth data for 13 compounds are collected here from PubChem BioAssay (NCI).

Molecules are shown by their SMILES. The panel holds about 83,000 compounds, 20% with a hit somewhere; the sample as a whole holds those more often.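 Growth was measured after 48 h exposure to one concentration of compound in 96-well plates. Values under 10 count as active.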 Unmarked numbers belong to inactive results. Calls of active or inactive are those of the source.

What all share (experiment): NCI-60 one-dose screen, 48 h (100 = growth as untreated, 0 = no growth, -100 = all killed)
For assay [1], the system named is DU-145 prostate. To be noted: 10 µM unless noted.
In assay [2] the test system is K-562 leukemia. To be noted: 10 µM unless noted.
Assay [3] relates to MALME-3M melanoma. To be noted: 10 µM unless noted.
The test system of assay [4] is MDA-MB-231 breast. To be noted: 10 µM unless noted.
Assay [5] relates to RXF 393 renal. The note with it: 10 µM unless noted.
Assay [6] concerns SF-268 CNS. The note with it: 10 µM unless noted.
The subject of assay [7] is SF-295 CNS. The note with it: 10 µM unless noted.
Assay [8] concerns SF-539 CNS. The note with it: 10 µM unless noted.
In assay [9] the test system is UACC-257 melanoma. To be noted: 10 µM.
The test system of assay [10] is M14 melanoma. The note with it: 10 µM unless noted.

As to `CCCOC(=O)C1(O)CCCC1`, the growth in assay [1] is 123%; in assay [2], 110%; in assay [3], 96.3%; in [4], 112%; in [5], 103%; in assay [6], 121%. The growth in assay [7] was 105%; in [8] it was 88.1%; in [9] it was 103%; in assay [10] it was 107%.
Regarding `Cc1ccc(Nc2ncnc3c2sc2ncccc23)cc1`, the growth in [1] is 108%; in assay [2], 53.8%; in assay [3] it was 107%; in assay [4] it was 103%; in assay [5] it was 88.2%; in assay [6], 97.6%. Moreover, the growth was 110% in assay [7], 100% in assay [8], 99.5% in assay [9] and 101% in assay [10].
As for `COc1ccc(-n2cnc3c(sc4ncc(Cl)cc43)c2=O)cc1`, the growth is 83.6% in assay [1]; 87.9% in assay [2]; 88.2% in assay [3]; 113% in assay [4]; 106% in assay [5]; 65.8% in [6]. The growth is 44.2% in [7], 91.6% in assay [8], 90.8% in assay [9] and 105% in [10].
In the case of `COC1=CC(c2ccc[nH]2)=N/C1=C\c1[nH]c(C)c(CCCn2cc(CCCCCCCCC[C@@H]3Cc4cc(O)ccc4C4CC[C@]5(C)[C@@H](O)CC[C@H]5C43)nn2)c1C` (stereo not given in full), the growth in assay [1] was 33.3%; in [2], 28%; in [3], 137%; in assay [4], -12.8% (active); in assay [5], 28.1%; in assay [6], 58.2%. The growth is 65.2% in assay [7], 59.1% in assay [8], 98.5% in assay [9] and 74% in assay [10].
On to `COc1ccc(C2=CC(c3ccc(Oc4ccnc5cc(Cl)ccc45)c(OC)c3)c3c(nc(OC)[nH]c3=O)N2)cc1` (stereo not given), for which the growth in [1] is 75.6%; in assay [2], 28%; in assay [3], 78.5%; in assay [4], 75.2%; in [5] it was 78%; in assay [6], 61.6%. The growth was 96.5% in assay [7], 105% in [8], 87.5% in assay [9] and 82.8% in [10].
Regarding `Cn1cc(C=O)c2ccccc21`, the growth in assay [1] was 111%; in assay [2] it was 95.4%; in assay [3], 87.9%; in [4], 104%; in assay [5], 105%; in assay [6], 101%. In addition, the growth in [7] is 107%; in assay [8] it was 97.6%; in assay [9] it was 105%; in assay [10], 103%.
With `Cc1nc(Nc2cccnc2)sc1C(=O)/C=C/c1ccc(Cl)cc1`, the growth in assay [1] was 17.6%; in assay [2], 7.88% (active); in [3], 89.7%; in assay [4] it was 73.9%; in assay [5], 16.2%; in assay [6], 46.7%. For the same compound, the growth in assay [7] is 42.8%; in assay [8] it was -14.5% (active); in assay [9], 73.7%; in assay [10] it was 38.2%.
Take `COc1cccc(/C=C2\SC(N3CCN(c4ccccn4)CC3)=NC2=O)c1`: the growth is 101% in assay [1]; 82.2% in assay [2]; 96.8% in [3]; 99.2% in [4]; 113% in assay [5]; 102% in assay [6]. Moreover, the growth is 98.6% in assay [7], 110% in assay [8], 101% in assay [9] and 103% in assay [10].
For `COc1ccc([N+](=O)[O-])c(/C=C/C(=O)c2ccccn2)c1`, the growth in assay [1] is 28.5%; in assay [2] it was 21%; in assay [3] it was 91%; in [4], 86.2%; in assay [5] it was 74.1%; in assay [6], 89.1%. Also, the growth in assay [7] was 133%; in assay [8], 95.2%; in assay [9], 96.9%; in assay [10], 104%.
Consider `COC1=CC(c2ccc[nH]2)=N/C1=C\c1[nH]c(C)c(C(=O)CCCCC(=O)NCc2ccccc2)c1C`, for which the growth in assay [1] was 17%; in assay [2], 74.5%; in [3] it was 76.7%; in assay [4] it was -30.5% (active); in [5], -72.3% (active); in assay [6] it was 54.9%. Also, the growth is 51.2% in [7], 56.6% in assay [8], 86.9% in [9] and 36.2% in assay [10].
For the compound `CCCCCCCCCCCCCCCCC(Br)C(=O)O` (stereo not given), the growth in [1] was 116%; in assay [2], 86.1%; in [3], 98.3%; in assay [4], 115%; in assay [5] it was 105%; in [6] it was 112%. Besides, the growth in assay [7] is 93.8%; in assay [8], 86.4%; in assay [9], 110%; in assay [10], 101%.
As for `COc1ccc(NC(=O)CSc2nc3ccc(Cl)cc3c(=O)n2-c2ccccc2C(F)(F)F)c(OC)c1OC`, the growth is 79.1% in [1]; 92.8% in assay [2]; 60.8% in assay [3]; 54% in assay [4]; 60.3% in assay [5]; 66.7% in assay [6]. The growth in [7] was 60.9%; in assay [8], 66.9%; in assay [9], 86%; in assay [10], 91.4%.
`COc1ccc(C(=O)c2cc(OC)c(OC)c(OC)c2)cc1/C=C/C(=O)c1ccc(O)cc1`: the growth was 26.4% in [1]; 19% in assay [2]; 91.6% in assay [3]; 35% in assay [4]; 35.1% in assay [5]; 12.8% in [6]. The growth is 29.9% in assay [7], 0.251% (active) in assay [8], 36% in assay [9] and 15.8% in [10].
